# Measurements: PubChem BioAssay AID588774 (The Scripps Research Institute Molecular Screening Center, 2011)
# The source made the active and inactive calls.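 How the source made its calls: active means target enzyme inhibited at least 50% at a set dose, and selective over every off-target enzyme by a set factor; inactive means weaker inhibition or too little selectivity.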
# Key:
# [1] = competitive ABPP of pPAFAH versus proteome hydrolases – biochemical, gel-based, FP-Rh fluorescence, complex proteome, SAR compounds, selectivity assay for pPAFAH inhibitor project, SAR follow-up (AID 588774); details: MW 30 kDa, anti-targets inhibited, at 10 µM;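 on inhibition: 0% = DMSO-only band intensity and 100% = blank gel background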
# MW 30 kDa = experiment: as above; details: at 10 µM, stronger effect = higher value
Compound,anti-target count [1],inhibition (MW 30 kDa)
O=C(N1CCOCC1)n1oc2cc(Cl)ccc2c1=O,6,78% (inactive)
Cc1cc(N2CCN(C(=O)n3ncc(-c4ccc(Cl)c(Cl)c4)n3)CC2)c2ccccc2n1,8,93% (inactive)
Cc1cc(N2CCN(C(=O)Oc3ccc(C(F)(F)F)cc3)CC2)c2ccccc2n1,1,0% (inactive)
Cc1cc(N2CCN(C(=O)Oc3ccc([N+](=O)[O-])cc3)CC2)c2ccccc2n1,2,0% (inactive)
